± gives the standard deviation.
The sequences below were run on MILI (PIWIL2) piRISC loaded with piRNA #1 (26 nt) (assay: pre-steady-state target cleavage rate (min^-1); guide: piRNA #1 5'p-UGAGGUAGUAGGUUGUAUAGUAUCCA; MIWI and MILI are mouse PIWI proteins and EfPiwi is from a freshwater sponge; tags in brackets are library labels; higher = faster piRNA-guided slicing of the target). Details: auxiliary factor: 500 nM mouse GTSF1.
How it was run: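 A burst-and-steady-state fit was used to obtain the pre-steady-state cleavage rate. The input data were sequencing reads of uncleaved targets, normalised to depth and to weakly complementary targets, from a […] transcribed, DNA-blocked target RNA library mixed with 1 nM active affinity-purified piRISC holding one synthetic guide, with or without 500 nM GTSF1 partner protein, in HEPES–potassium acetate buffer at 33 °C for 0–8 or 0–960 min. Three trials were pooled and k3 was capped at 0.0001 min^-1.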
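Note: 1 nM active piRISC with 0.1 nM target library at 33 °C single turnover.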

Row | Sequence | pre-steady-state target cleavage rate
1 | GGAGACCUUGACUAUACAACCUACUACCUCA | 0.163 ± 0.022
2 | GGAGAGGAUACUAUACAACCUACUACAUCA | 0.0431 ± 0.0077
3 | GGAGACCAUACUACACAACCUACUACCUCA | 0.215 ± 0.018
4 | GGAGUGGAUACUAUACAAGCUACUACCUCA | 0.233 ± 0.013
5 | GGAGACGAUACUAUACAACCUACUACCAGA | 0.125 ± 0.02
6 | GGAGUGGAUACAUACAACCUACUACCUCA | 0.131 ± 0.011
7 | GGAGAGGAUACUAUACAAGCUACUAGCUCA | 0.0601 ± 0.013
8 | GGAGACCUAACUAUACAACGUACUUCCUCA | 0.0215 ± 0.0078
9 | GGAGUGGAUACUUUACAUCCUACUACCUCA | 0.253 ± 0.012
10 | GGAGAGGAUACUAGACAACCUACUACCUCA | 0.118 ± 0.01
11 | GGAGACCUAUGAUAUGUACCUACAUGGAGA [g8:g13:cont:t1A] | < 0.0001
12 | GGAGUGGAUACUAUAGAACCUACAACCUCA | 0.0134 ± 0.0034

From the supplement of paper PMC10338343
